Results taken from PubChem BioAssay (EPA / NIEHS).
Values joined by “and” are separate entries in the source; they are usually repeats but may differ in a detail not shown here. Equal entries are not always repeated. More than one record can exist for a structure, and the calls need not agree. Active and inactive are the calls of the source. Rule for the calls: active = hit-call score of the fitted dose curve at least 0.9, where 1 is the maximum; inactive = score below 0.9.

Experiment: CCTE_Shafer_MEA_dev_network_spike_peak: CCTE's Neural Network Formation Assay for Mean Number of Electrodes in Network Spike, Shafer Lab (AID 2284049)
Description: CCTE_Shafer_MEA_dev assay is conducted using Axion Biosystems 48 well microelectrode array (MEA) plates and Maestro recording system. Each well of the MEA plate contains a grid of 16 microelectrodes embedded in the culture surface. Electrically active cells, such as neurons, can be cultured over the electrodes, and electrical activity in these cells can be recorded extracellularly. The spontaneous firing of neurons is captured from each electrode on a microsecond timescale providing both temporally and spatially precise data. […] The CCTE_Shafer_MEA_dev assay uses primary cultures of rat cortical neurons. Recordings are made on days post-plating 5, 7, 9 and 12. As these cultures mature over time, neural networks develop functional activity and form cohesive networks in which electrical activity can be highly coordinated. CCTE_Shafer_MEA_dev_network_spike_peak is 1 of 19 assay components of the CCTE_Shafer_MEA_dev assay. It measures the average number of electrodes participating at the peak of a network spike (the peak of a temporally-clustered group of action potential firing across multiple electrodes) during a recording in a microelectrode array (MEA) using Axion Biosystems Maestro 768 channel amplifier with the AxIS adaptive spike detector. To collapse across multiple recordings made on days post-plating 5, 7, 9 and 12, the trapezoidal area-under-the-curve of the component is calculated.Data from the assay component CCTE_Shafer_MEA_dev_network_spike_peak was analyzed into 1 assay endpoint. This assay endpoint, CCTE_Shafer_MEA_dev_network_spike_peak, was analyzed in the negative analysis fitting direction relative to DMSO as the negative control and baseline of activity. Using a type of functional reporter, gain or loss-of-signal activity can be used to understand electrical activity.
On the day prior to culture, each well was coated thoroughly with 150 uL of 0.05% polyethyleneimine (PEI, Sigma Cat P3143) in 50 mM HEPES (Sigma Cat H7523) at a pH of 8. The plate was incubated at 37C for one hour. PEI was rinsed out with 500 uL of sterile water three times. Plates were stored at 4C until the day of culture. This culture was plated at a seeding density of 1.5 x 10^5 cells/well on a 48-well MEA plate, prepared as described above. Cells were administered via a 25 uL media/laminin ([…]; Sigma Cat L2020-1MG) drop directly onto the microelectrode array, as adding the cells with the laminin results in better attachment than pre-coating with laminin. After 2 hours, an additional 475 uL of cortical media was added and the cells returned to the incubator. Exposure starts at day 0 of plating and is continued over twelve days of network development until the experiment is terminated. Cells are fed with fresh medium on DIV 5 and 9, following the recordings on those days. The entire volume of media in the well is exchanged and any vehicle or compound treatment is renewed. Complete details are found in OP-NHEERL/ISTD/SBB/TJS/2015-03-r0 (available on request, email shafer.tim@epa.gov). Measurement of the electrical activity is non-invasive, and recordings can be made from the same plate over multiple different days of the culture. In cortical neurons, this allows for the measurement of extracellular action potentials over the period during which networks form in the MEA plate.

| SMILES | outcome | AC50 |
| --- | --- | --- |
| O=P1(N(CCCl)CCCl)NCCCO1 (stereo not given) | inactive |  |
| CC(O)C(F)(F)C(F)(F)F (stereo not given) | inactive |  |
| CC(C)(C)c1ccccc1OP(=O)(Oc1ccccc1)Oc1ccccc1 | inactive | 22.9 µM (active) |
| CO/N=C(/C(=O)OC)c1ccccc1COc1ccccc1C |  | 0.567 µM (active) |
| ClC1=C(Cl)C2(Cl)C3C(Cl)C(Cl)CC3C1(Cl)C2(Cl)Cl (stereo not given) |  | 6.76 µM (active) |
| OCC(F)(F)OC(F)(F)C(F)(F)OC(F)(F)C(F)(F)OC(F)(F)CO | inactive |  |
| OCC(F)(F)OC(F)(F)C(F)(F)OC(F)(F)C(F)(F)OC(F)(F)F |  | 0.818 µM (active) |
| O=C(O)C1C(C(=O)O)C2(Cl)C(Cl)=C(Cl)C1(Cl)C2(Cl)Cl (stereo not given) | inactive |  |
| C=CC(=O)OCC(F)(F)C(F)F |  | 9.04 µM (active) |
| O=C(O)C(F)(F)OC(F)(F)C(F)(F)OC(F)(F)C(=O)O | inactive |  |
| O=C(O)C(F)(F)OC(F)(F)C(F)(F)OC(F)(F)F | inactive |  |
| c1cc2c3c(cccc3c1)CC2 | inactive |  |
| O=C(O)C=CC(F)(C(F)(F)F)C(F)(F)F | inactive |  |
| O=P(Oc1ccccc1)(Oc1ccccc1)Oc1ccccc1 |  | 2.97 µM (active) |
| CCCCC(CC)COP(=O)(Oc1ccccc1)Oc1ccccc1 (stereo not given) |  | 1.67 µM (active) |
| O=C(O)C(F)(F)C(F)(F)C(=O)O | inactive |  |
| CCCCC(CC)COC(=O)c1c(Br)c(Br)c(Br)c(Br)c1C(=O)OCC(CC)CCCC (stereo not given) |  | 0.33 µM (active) |
| OCC(F)(F)OC(F)(F)C(F)(F)OC(F)(F)CO | inactive |  |
| O=S(=O)(c1ccc(O)cc1)c1ccc(O)cc1 | inactive |  |
| CCOP(=S)(OCC)SCSCC |  | 74.9 µM (active) and 26.4 µM (active) |
| CCOc1ccc(C(C)(C)COCc2cccc(Oc3ccccc3)c2)cc1 |  | 6.54 µM (active) |
| O=C(O)C(F)(OC(F)(F)C(F)(F)C(F)(F)F)C(F)(F)F (stereo not given) | inactive |  |
| CCC1(c2ccccc2)C(=O)N=C(O)NC1=O (stereo not given) | inactive |  |
| c1ccc(OP(Oc2ccccc2)Oc2ccccc2)cc1 | inactive |  |
